The results in this text go back to PubChem BioAssay (NCI).

Assay [1] in a line: NCI Yeast Anticancer Drug Screen. Data for the rad50 strain (AID 155).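 Further: 0% = growth of vehicle-only cultures of the same strain.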 As to conditions: S. cerevisiae rad50 strain growth inhibition; at 50.0 µM; active compounds read high. In outline: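 Yeast carrying a defined DNA repair defect were exposed to test compounds, and growth was compared with vehicle-treated controls to give percent inhibition.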
Assay [2] is described as follows: NCI Yeast Anticancer Drug Screen. Data for the mec2-1 strain (AID 157). As to conditions: S. cerevisiae mec2-1 strain, at 50.0 µM, active compounds read high. In outline: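 Growth inhibition is read against vehicle-treated controls after compound exposure of the mec2-1 yeast strain, which is defective in DNA damage repair or cell cycle control.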
The nature of assay [3]: NCI Yeast Anticancer Drug Screen. Data for the sgs1 mgt1 strain (AID 161).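 Further: 0% = growth of cultures given vehicle only.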 As to conditions: S. cerevisiae sgs1 mgt1 strain, at 50.0 µM, active compounds read high. In outline:
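Compounds are added to genetically altered yeast, and growth is compared with cultures given vehicle alone to give percent inhibition.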

Assay [4] is described as follows: NCI Yeast Anticancer Drug Screen. Data for the cln2 rad14 strain (AID 165).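 Further: 0% = growth equal to vehicle treated cultures.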 As to conditions: S. cerevisiae cln2 rad14 strain, at 50.0 µM, active compounds read high. In outline:
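Growth inhibition, relative to vehicle-treated controls, is the read-out. The test organism is a yeast strain with defined genetic alterations, cln2 rad14.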

Assay [5] in a line: NCI Yeast Anticancer Drug Screen. Data for the bub3 strain (AID 167). The note with it: S. cerevisiae bub3 mutant strain, at 50.0 µM, active compounds read high. In outline:
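Compounds were applied to a genetically altered yeast strain carrying a cell-cycle control defect. Growth inhibition was scored against vehicle-treated controls.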

Assay [6] can be described thus: NCI Yeast Anticancer Drug Screen. Data for the mlh1 rad18 strain (AID 175). The note with it: S. cerevisiae mlh1 rad18 strain growth inhibition; at 50.0 µM; active compounds read high. In outline: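 Cells of a genetically altered yeast strain, deficient in DNA damage repair, were treated with compound. Their growth was then compared with that of vehicle-treated cultures to give inhibition.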

SMILES strings stand for the structures. About 79,000 compounds went through this panel and 15% of them were active in at least one assay; those are over-represented in the sample as a whole. Unmarked numbers belong to inactive results. Active and inactive are the calls of the source. No stated cut-off is given here; in the data, active means growth inhibition above about 70%; inactive means the rest.

As for `CCOC(=O)/C(=C\c1ccc(OCc2ccccc2)c(OC)c1)C(=O)c1ccccc1`, the growth inhibition in assay [1] was 15.6%; in assay [2] it was -9.55%; in assay [3], 8.3%; in assay [4] it was -5.15%; in assay [5], -13.4%; in assay [6] it was -15.3%.

As to `O/N=C1/CC2CCCCC2CC1(O)c1ccccc1` (stereo unspecified), the growth inhibition in assay [1] is 17.3%; in assay [2], 19.1%; in assay [3] it was 17.6%; in assay [4] it was 18.4%; in assay [5], -3.55%; in assay [6] it was 30.4%.

As to `CC(=N\N=C(N)N)/C(N=Nc1ccc(S(N)(=O)=O)cc1)=N\N=C(N)N`, the growth inhibition in assay [1] was -0.75%; in assay [2], 5.55%; in assay [3] it was 19.4%; in assay [4], -45.6%; in assay [5], -0.55%; in assay [6] it was 21.3%.

With `O=C(O)c1ccc(OCCOc2ccccc2)c(Cl)c1`, the growth inhibition was 31% in assay [1]; 74.8% (active) in assay [2]; 61.3% in assay [3]; 40.2% in assay [4]; 63.6% in assay [5]; 61% in assay [6].

In the case of `O=S(=O)(Cc1ccccc1)/C(=C\c1ccccc1)c1ccccc1`, the growth inhibition in assay [1] is -6.65%; in assay [2] it was 11.4%; in assay [3], 2.4%; in assay [4], 0.1%; in assay [5] it was 6.6%; in assay [6], 5.5%.

On to `CNC(=O)C1NCCc2cc(OC)c(OC)cc21` (stereo unspecified), for which the growth inhibition in assay [1] is 21.9%; in assay [2] it was -22%; in assay [3], 20.7%; in assay [4] it was 13.2%; in assay [5], 10.4%; in assay [6], 20.6%.

Consider `COC(=O)Cc1c(C(=O)OC)c(O)cc(O)c1C(=O)OC`, for which the growth inhibition in assay [1] is 5.85%; in assay [2] it was 5.25%; in assay [3], -10.2%; in assay [4] it was -14.4%; in assay [5] it was 12.3%; in assay [6], -5.85%.

`Cn1c(=O)c(C(=O)NC(=O)OCc2ccccc2)cn(CCSCCOC(=O)NCCCCCCNC(=O)OCCSCCn2cc(C(=O)NC(=O)OCc3ccccc3)c(=O)n(C)c2=O)c1=O`: the growth inhibition was -3.1% in assay [1]; -21.1% in assay [2]; -6.35% in assay [3]; -0.95% in assay [4]; -5.15% in assay [5]; -16.5% in assay [6].

Regarding `CCC1(C)C(=O)SC(=S)N1C` (stereo unspecified), the growth inhibition in assay [1] was 4.4%; in assay [2], -0.2%; in assay [3] it was -4.9%; in assay [4] it was -8.4%; in assay [5] it was -0.7%; in assay [6] it was 5.6%.

Regarding `COC(=O)C(C)n1c(C)csc1=S` (stereo unspecified), the growth inhibition was -0.15% in assay [1]; 4.85% in assay [2]; -1.05% in assay [3]; -26.4% in assay [4]; 16.6% in assay [5]; -0.55% in assay [6].

Turning to `O=c1c(O)c(-c2ccccc2)oc2c(CP(=O)(O)O)cccc12`, the growth inhibition in assay [1] was 5.05%; in assay [2] it was -19.1%; in assay [3] it was -17.3%; in assay [4], -12.5%; in assay [5], -2.45%; in assay [6] it was -18%.

As for `O=C1C2=C(c3ccccc31)C(c1ccc([N+](=O)[O-])cc1)NC(=S)N2` (stereo unspecified), the growth inhibition in assay [1] was 5.6%; in assay [2] it was 8.7%; in assay [3] it was 1.8%; in assay [4] it was 9.8%; in assay [5] it was -3.6%; in assay [6], 32.5%.

For `Cc1cc2c(cc1N)C(C)(C)CCC2(C)C`, the growth inhibition is -4.65% in assay [1]; -18.2% in assay [2]; 10.2% in assay [3]; -24.9% in assay [4]; -11.8% in assay [5]; -18.1% in assay [6].

With `CN1CCC(CNc2ccccc2)CC1`, the growth inhibition in assay [1] was 3.6%; in assay [2], -0.5%; in assay [3] it was 6.05%; in assay [4], -20.5%; in assay [5] it was 14.5%; in assay [6], 3.45%.

For the molecule `Cn1c2c(c3ccccc31)=NN1CCN=C1N=2`, the growth inhibition in assay [1] was 11.2%; in assay [2] it was -2.95%; in assay [3] it was -0.15%; in assay [4], -28.2%; in assay [5] it was 17.2%; in assay [6], 4%.

For the molecule `CCCS(=O)(=O)N1CCCC1`, the growth inhibition was -1.25% in assay [1]; -15.8% in assay [2]; -2.1% in assay [3]; -34.5% in assay [4]; -24.4% in assay [5]; -19.4% in assay [6].

`Oc1c(C(O)N2CCOCC2)cc(C(O)N2CCOCC2)c(O)c1O` (stereo unspecified) (tested in a mixture with another compound): the growth inhibition is -3.3% in assay [1]; -11.1% in assay [2]; -17% in assay [3]; -16.2% in assay [4]; -3.15% in assay [5]; 9.75% in assay [6].

For the molecule `O=S1(=O)CC(c2ccccc2)(c2ccccc2)Nc2ccccc21`, the growth inhibition in assay [1] is -6.55%; in assay [2], -14.8%; in assay [3] it was 0.45%; in assay [4], -5.65%; in assay [5], -11.3%; in assay [6] it was -18.1%.

Regarding `CCOC(=O)C(Cc1ccccc1)NC(=O)c1[nH]cnc1/N=N/N(C)C` (stereo unspecified), the growth inhibition is 44% in assay [1]; -44% in assay [2]; -29.4% in assay [3]; -2.05% in assay [4]; 2.8% in assay [5]; -22.3% in assay [6].

As for `C=CC12COC(=O)CC1CCC(=O)C2` (stereo unspecified), the growth inhibition in assay [1] is 4.75%; in assay [2], -10.2%; in assay [3], -14.2%; in assay [4], -19.4%; in assay [5] it was 13.4%; in assay [6], -5.4%.

`CSC(=S)n1nc(-c2ccccc2)c(N=Nc2ccccc2[N+](=O)[O-])c1-c1ccccc1`: the growth inhibition in assay [1] is 31.6%; in assay [2], 12.5%; in assay [3], 20.2%; in assay [4], -30.9%; in assay [5], 18.6%; in assay [6], 29.9%.

Regarding `OC1CC2CCCCC2CC1C1CCCCC1` (stereo unspecified), the growth inhibition is 4.15% in assay [1]; -11.2% in assay [2]; -7.25% in assay [3]; -25.6% in assay [4]; -23.7% in assay [5]; 0.85% in assay [6].

Take `CCOC(=O)C(=O)Nc1nc2ccc(OC)cc2s1`: the growth inhibition is -39.8% in assay [1]; -7.3% in assay [2]; -10.8% in assay [3]; 6.75% in assay [4]; 0.15% in assay [5]; 9.25% in assay [6].

Consider `COc1ccc(/C=C(\CC(=O)c2ccc(Cl)cc2)C(=O)O)cc1`, for which the growth inhibition is -21.5% in assay [1]; -8.85% in assay [2]; 6.6% in assay [3]; -30.6% in assay [4]; 1% in assay [5]; -5.8% in assay [6].

Regarding `CC(=O)Oc1cccc2c1C(=O)c1ccccc1C2=O`, the growth inhibition in assay [1] is 30%; in assay [2], 5.3%; in assay [3] it was 22.4%; in assay [4], -4.2%; in assay [5], 11.3%; in assay [6], -10%.

For `CCOP(=O)(c1ccccc1)C(C)C` (stereo unspecified), the growth inhibition in assay [1] was -7.85%; in assay [2], -0.5%; in assay [3] it was -1.7%; in assay [4], -40%; in assay [5], -0.65%; in assay [6], -0.2%.

As to `O=C(Nc1cccc(C(=O)Nc2ccc(S(=O)(=O)O)c3cc(S(=O)(=O)O)cc(S(=O)(=O)O)c23)c1)Nc1cccc(C(=O)Nc2cccc3c(S(=O)(=O)O)c(S(=O)(=O)O)cc(S(=O)(=O)O)c23)c1`, the growth inhibition is -0.25% in assay [1]; 7.2% in assay [2]; 0.65% in assay [3]; 47.9% in assay [4]; 12.9% in assay [5]; 13.7% in assay [6].

`c1ccc(N=NC(N=Nc2ccccc2)=P(c2ccccc2)(c2ccccc2)c2ccccc2)cc1`: the growth inhibition in assay [1] is 56.4%; in assay [2], 98.7% (active); in assay [3] it was 53%; in assay [4] it was 64.6%; in assay [5], 46.7%; in assay [6], 61.9%.

`CC1C(=O)OC(=O)C1C` (stereo unspecified): the growth inhibition was -11.2% in assay [1]; -6.2% in assay [2]; 11.5% in assay [3]; 4% in assay [4]; -4.6% in assay [5]; 8.8% in assay [6].

As to `O=c1oc2ccccc2cc1S(=O)(=O)c1ccc(Cl)cc1`, the growth inhibition was -0.9% in assay [1]; 0.85% in assay [2]; 3.7% in assay [3]; -58% in assay [4]; -9.75% in assay [5]; -20.4% in assay [6].

Regarding `Oc1ccccc1C=Nc1cccnc1`, the growth inhibition is 6.75% in assay [1]; -19.5% in assay [2]; -2.45% in assay [3]; -7.2% in assay [4]; -0.6% in assay [5]; 8.7% in assay [6].

With `COC(=O)c1ccc(SCCC2(COS(C)(=O)=O)OCCO2)cc1`, the growth inhibition in assay [1] was 18.6%; in assay [2], -16.9%; in assay [3], 1.35%; in assay [4] it was 18.7%; in assay [5], 1.4%; in assay [6], -4.1%.

In the case of `Cc1[nH]c2ccc(C(=O)NN)cc2c1CC(=O)NN`, the growth inhibition is 12.2% in assay [1]; 8.45% in assay [2]; 14.8% in assay [3]; -23.1% in assay [4]; 6.55% in assay [5]; 25.1% in assay [6].

As for `CN(C)c1nc2[nH]ncc2c(=O)[nH]1`, the growth inhibition in assay [1] was 11.6%; in assay [2] it was 1.25%; in assay [3], 5.7%; in assay [4], -10.1%; in assay [5], 0.5%; in assay [6], 0.8%.

Take `O=C(/C(=N\Nc1ccc([N+](=O)[O-])cc1[N+](=O)[O-])c1ccccc1)c1ccccc1`: the growth inhibition in assay [1] was -11.6%; in assay [2] it was -11.7%; in assay [3], -2.5%; in assay [4], -20.8%; in assay [5], 2.95%; in assay [6] it was -1.3%.

With `CC(C)c1cc(C(C)C)c(S(=O)(=O)N/N=C2\CC3CCC2(C)C3(C)C)c(C(C)C)c1` (stereo unspecified), the growth inhibition was -8.7% in assay [1]; -16.9% in assay [2]; -13.3% in assay [3]; -4.35% in assay [4]; -54.5% in assay [5]; 0.65% in assay [6].
